In publication PMC5700166:

What follows are sequences tested against T1, GST-Nv-NF-kB (Ser allele) (Nematostella vectensis, UniProt A7UNT2 2-411) (assay: protein-binding microarray (PBM); PBM: ~300 nM protein, 6 mM HEPES pH 7.8, 80 mM KCl, 0.5 mM EDTA, 0.5 mM EGTA, 6% glycerol, 35 ng/ul poly-dIdC, 1% milk, 1 h, room temperature; Ap Aiptasia and Nv Nematostella (sea anemones) / Co Capsaspora / Aq Amphimedon (sponge) / Dm Drosophila / Hu human; RHD is the Rel homology domain; high values mean tight binding). Conditions: dsDNA, one strand shown.
T1 sequence: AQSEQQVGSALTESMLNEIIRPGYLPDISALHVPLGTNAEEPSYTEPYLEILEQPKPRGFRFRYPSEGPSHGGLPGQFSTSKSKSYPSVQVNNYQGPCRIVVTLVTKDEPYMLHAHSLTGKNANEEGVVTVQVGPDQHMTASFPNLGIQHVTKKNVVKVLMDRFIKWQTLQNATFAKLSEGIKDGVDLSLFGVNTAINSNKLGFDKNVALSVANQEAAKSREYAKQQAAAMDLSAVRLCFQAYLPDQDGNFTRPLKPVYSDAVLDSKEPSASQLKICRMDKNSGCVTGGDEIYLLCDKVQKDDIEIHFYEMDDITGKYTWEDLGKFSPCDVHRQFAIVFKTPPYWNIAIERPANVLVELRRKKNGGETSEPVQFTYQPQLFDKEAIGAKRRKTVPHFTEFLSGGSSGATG

Question: Which binding signal does the source give for “CCGATTAACATCATCCGGGAAAATGATGTTAATCGGGTCTTGATTCGCTTGACGCTGCTG” here?
Answer: 5.1 z-score

Question: How did the binding signal turn out when “CCGATTAACATCAAATCTTTCCCTGATGTTAATCGGGTCTTGATTCGCTTGACGCTGCTG” was run?
Answer: 6.25 z-score

Question: How did the binding signal turn out when “CCGATTAACATCACTTTTTCCCATGATGTTAATCGGGTCTTGATTCGCTTGACGCTGCTG” was run?
Answer: 4.35 z-score

Question: With “CCGATTAACATCAATCTACCCCCTGATGTTAATCGGGTCTTGATTCGCTTGACGCTGCTG” as the sequence, how does the binding signal read?
Answer: 4.13 z-score

Question: “CCGATTAACATCAGGGCAGCCCCTGATGTTAATCGGGTCTTGATTCGCTTGACGCTGCTG” was tested. Which binding signal did it give?
Answer: 2.79 z-score

Question: With “CCGATTAACATCAGGGGAGGTACTGATGTTAATCGGGTCTTGATTCGCTTGACGCTGCTG” as the sequence, how does the binding signal read?
Answer: 4.46 z-score

Question: How did the binding signal turn out when “CCGATTAACATCACCCGCTTTATTGATGTTAATCGGGTCTTGATTCGCTTGACGCTGCTG” was run?
Answer: 1.21 z-score

Question: “CCGATTAACATCAGGGTATTCCATGATGTTAATCGGGTCTTGATTCGCTTGACGCTGCTG” was tested. Which binding signal did it give?
Answer: 4.16 z-score

Question: For “CCGATTAACATCAGGAAGACCCCTGATGTTAATCGGGTCTTGATTCGCTTGACGCTGCTG”, which binding signal is on record?
Answer: 1.11 z-score

Question: Which binding signal does the source give for “CCGATTAACATCACCCGATTCCCTGATGTTAATCGGGTCTTGATTCGCTTGACGCTGCTG” here?
Answer: 4.07 z-score

Question: With “CCGATTAACATCAGGAAAAGCCCTGATGTTAATCGGGTCTTGATTCGCTTGACGCTGCTG” as the sequence, how does the binding signal read?
Answer: 1.03 z-score

Question: “CCGATTAACATCACGCAACCCCCTGATGTTAATCGGGTCTTGATTCGCTTGACGCTGCTG” was tested. Which binding signal did it give?
Answer: 4.87 z-score

Question: For “CCGATTAACATCAGGGAGTTACCTGATGTTAATCGGGTCTTGATTCGCTTGACGCTGCTG”, which binding signal is on record?
Answer: 3.21 z-score

Question: For “CCGATTAACATCACATACTCCCCTGATGTTAATCGGGTCTTGATTCGCTTGACGCTGCTG”, which binding signal is on record?
Answer: 4.25 z-score

Question: Which binding signal does the source give for “CCGATTAACATCAGGGGTTTCCATGATGTTAATCGGGTCTTGATTCGCTTGACGCTGCTG” here?
Answer: 4 z-score

Question: With “CCGATTAACATCAGGGATTCTCATGATGTTAATCGGGTCTTGATTCGCTTGACGCTGCTG” as the sequence, how does the binding signal read?
Answer: 1.71 z-score

Question: With “CCGATTAACATCACGAGATTCCCTGATGTTAATCGGGTCTTGATTCGCTTGACGCTGCTG” as the sequence, how does the binding signal read?
Answer: 3.97 z-score

Question: With “CCGATTAACATCAAGGCATTCCCTGATGTTAATCGGGTCTTGATTCGCTTGACGCTGCTG” as the sequence, how does the binding signal read?
Answer: 2.11 z-score

Question: Which binding signal does the source give for “CCGATTAACATCAAGTGTTTCCCTGATGTTAATCGGGTCTTGATTCGCTTGACGCTGCTG” here?
Answer: 3.36 z-score

Question: “CCGATTAACATCATCAGGGAAAATGATGTTAATCGGGTCTTGATTCGCTTGACGCTGCTG” was tested. Which binding signal did it give?
Answer: 5.74 z-score

Question: Which binding signal does the source give for “CCGATTAACATCAGGGGAACACATGATGTTAATCGGGTCTTGATTCGCTTGACGCTGCTG” here?
Answer: 5.55 z-score

Question: How did the binding signal turn out when “CCGATTAACATCAGGCACCCCCCTGATGTTAATCGGGTCTTGATTCGCTTGACGCTGCTG” was run?
Answer: 3.18 z-score

Question: “CCGATTAACATCACGTATTTCCCTGATGTTAATCGGGTCTTGATTCGCTTGACGCTGCTG” was tested. Which binding signal did it give?
Answer: 4.49 z-score

Question: Which binding signal does the source give for “CCGATTAACATCACGGAATACCCTGATGTTAATCGGGTCTTGATTCGCTTGACGCTGCTG” here?
Answer: 3.97 z-score

Question: How did the binding signal turn out when “CCGATTAACATCACGGATTTCCCTGATGTTAATCGGGTCTTGATTCGCTTGACGCTGCTG” was run?
Answer: 5.46 z-score

Question: With “CCGATTAACATCAAATAGGGAATTGATGTTAATCGGGTCTTGATTCGCTTGACGCTGCTG” as the sequence, how does the binding signal read?
Answer: 4.24 z-score

Question: How did the binding signal turn out when “CCGATTAACATCAGGGGGGGTGATGATGTTAATCGGGTCTTGATTCGCTTGACGCTGCTG” was run?
Answer: 3.98 z-score

Question: Which binding signal does the source give for “CCGATTAACATCAGGGGGATGTATGATGTTAATCGGGTCTTGATTCGCTTGACGCTGCTG” here?
Answer: 5.85 z-score

Question: For “CCGATTAACATCAGAATTCCCGCTGATGTTAATCGGGTCTTGATTCGCTTGACGCTGCTG”, which binding signal is on record?
Answer: 3.89 z-score

Question: With “CCGATTAACATCAGGGGGTTAACTGATGTTAATCGGGTCTTGATTCGCTTGACGCTGCTG” as the sequence, how does the binding signal read?
Answer: 4.34 z-score

Question: With “CCGATTAACATCATGGAGGGAGGTGATGTTAATCGGGTCTTGATTCGCTTGACGCTGCTG” as the sequence, how does the binding signal read?
Answer: 1.02 z-score

Question: Which binding signal does the source give for “CCGATTAACATCAGGAAACTACCTGATGTTAATCGGGTCTTGATTCGCTTGACGCTGCTG” here?
Answer: 3.83 z-score

Question: “CCGATTAACATCACCCATGGGAATGATGTTAATCGGGTCTTGATTCGCTTGACGCTGCTG” was tested. Which binding signal did it give?
Answer: 1.02 z-score

Question: For “CCGATTAACATCATTCGGGAAAATGATGTTAATCGGGTCTTGATTCGCTTGACGCTGCTG”, which binding signal is on record?
Answer: 4.94 z-score

Question: For “CCGATTAACATCAGGGACTCACCTGATGTTAATCGGGTCTTGATTCGCTTGACGCTGCTG”, which binding signal is on record?
Answer: 2.72 z-score

Question: For “CCGATTAACATCACCCCAGCCCCTGATGTTAATCGGGTCTTGATTCGCTTGACGCTGCTG”, which binding signal is on record?
Answer: 1.91 z-score

Question: How did the binding signal turn out when “CCGATTAACATCAAAAATTTTCCTGATGTTAATCGGGTCTTGATTCGCTTGACGCTGCTG” was run?
Answer: 1.32 z-score

Question: For “CCGATTAACATCAGGGGGTACACTGATGTTAATCGGGTCTTGATTCGCTTGACGCTGCTG”, which binding signal is on record?
Answer: 3.94 z-score

Question: For “CCGATTAACATCAGGAGACTCCCTGATGTTAATCGGGTCTTGATTCGCTTGACGCTGCTG”, which binding signal is on record?
Answer: 1.61 z-score
